Cruzain noTriton: inhibitors of Trypanosoma cruzi cruzain without detergent. Potency, µM, usual class: inhibitors. 200,000 tested, 2.3% active. purified cruzain, Z-FR-AMC fluorescence, no detergent. P25779. AID 1476; further: nearly all actives have a fitted effect of over 40% in size
Target sequence (P25779 123-467 limits assumed): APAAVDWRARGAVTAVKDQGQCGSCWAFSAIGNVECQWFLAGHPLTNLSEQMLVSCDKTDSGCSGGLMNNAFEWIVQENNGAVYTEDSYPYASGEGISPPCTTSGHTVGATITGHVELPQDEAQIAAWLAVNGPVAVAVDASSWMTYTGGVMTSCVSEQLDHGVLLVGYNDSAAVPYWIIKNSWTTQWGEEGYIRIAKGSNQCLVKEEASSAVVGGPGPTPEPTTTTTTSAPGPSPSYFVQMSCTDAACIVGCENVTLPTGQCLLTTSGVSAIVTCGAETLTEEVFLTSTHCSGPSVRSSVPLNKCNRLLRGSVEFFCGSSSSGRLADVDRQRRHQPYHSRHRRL
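Detergent-free condition (0.00005% Triton X-100) in acetate buffer pH 5.5 with DTT. 1.5 nM enzyme and compound were pre-mixed 15 min, then 2 uM Z-FR-AMC substrate added; reaction progress from fluorescence change between first and third reads (60 s).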
Cruzain inh Det: cruzain (T. cruzi) inhibition with detergent. P25779. purified cruzain, Z-FR-AMC fluorescence, 0.01% Triton. Potency, µM, most hits filed as inhibitors. 200,000 tested, 0.43% active. AID 1478; further: nearly all actives have a fitted effect of over 40% in size
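Detergent-containing arm of a paired screen for aggregation-based inhibition: 0.01% Triton X-100 present. Cruzain at 1.5 nM cleaved 2 uM Z-FR-AMC at pH 5.5 with 5 mM DTT; AMC fluorescence gain over 60 s measured activity.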
A number is an active result; . = inactive; ? = inconclusive; ! = not active in a repeat. The list is not random: actives were taken first. Their share in the collection is about 2.4%. The call rests on the fitted dose curve; in most records, active means well fitted curve in the direction sought with a large enough effect; inconclusive means small, poorly fitted or top-dose-only effect, or another doubt; inactive means no such curve, though single readings can be large; an effect the other way counts as inactive or inconclusive.

SMILES	Cruzain noTriton	Cruzain inh Det
COc1cccc(OCC(=O)NNC(=O)c2ccc(-c3ccccc3)cc2)c1	25.1µM	.
CCCCOC(=O)c1ccc(NC(=O)/C(C#N)=C/c2ccc(-c3ccccc3)o2)cc1	25.1µM	.
CCOC(=O)c1ccc(NC(=O)Cc2noc3ccc(C)cc23)cc1	.	.
CCOC(=O)CC1C(=O)NCCN1C(=O)c1cc2c(=O)n3cccc(C)c3nc2s1 (stereo not drawn)	.	.
O=C(O)c1ccccc1-c1ccccc1C(=O)Nc1ccc2c(c1)Cc1ccccc1-2	.	.
O=C1CCCCC2CCCCN12 (stereo not drawn)	.	.
COC(=O)[C@@]1(Cc2ccc(OC)cc2)[C@H]2c3cc(C(=O)N(C)C)n(CCN4CNCC4=O)c3C[C@H]2CN1C(=O)c1ccccc1	?	.
Cc1nc(Nc2ccc(Cl)cc2Cl)sc1C(=O)Nc1ccccc1	.	.
COC(=O)[C@@]1(Cc2ccc(OC)cc2)[C@H]2c3cc(C(=O)N(C)C)n(Cc4cc(F)c(F)c(F)c4)c3C[C@H]2CN1C(=O)c1ccccc1	?	.
Fc1cnc(N2CCc3ccccc32)nc1N1CCc2ccccc21	3.2µM	.
N=C1N=C(N)c2cc3ccccc3cc21	.	.
C[C@H]1[C@H]2CC[C@H]3[C@@H]4CC=C5C[C@@H](N(C)C)CC[C@]5(C)[C@H]4CC[C@]23CN1C	.	.
Cc1ccccc1C(=O)N1CCc2cc(-c3nc(NC(=O)Cc4ccc5c(c4)OCO5)sc3C)ccc21	3.2µM	.
Cc1ccc(NC(=O)C2(c3cccs3)CCOCC2)cc1Cl	.	.
C[C@@H](O)CN(CCN(C[C@@H](C)O)C[C@@H](C)O)C[C@@H](C)O.O=[N+]([O-])O.[Cu]	.	.
COc1cc2c(cc1O)[C@@H](c1cc(O)c(O)c(OC)c1)[C@@](O)(C(=O)O)[C@@H](CO)[C@@H]2O	.	.
Cc1ccc(N=Cc2c(O)n(-c3cc(Cl)ccc3N3CCOCC3)c(=O)c3ccccc23)cc1C	6.3µM	.
COc1ccccc1CNc1cc(-c2ccccc2)nc2nncn12	.	.
CCOC(=O)CC(=O)CSc1nc(N)c(C#N)c(-c2ccc(Cl)cc2)c1C#N	32µM	.
O=C(Nc1ccc(Cl)c(S(=O)(=O)Nc2ccccc2Cl)c1)c1cccs1	.	.
CCN(CC)c1ccc(C=C(c2nnnn2-c2ccc(C)cc2)c2nnnn2-c2ccc(C)cc2)cc1	32µM	.
CC(=O)Nc1nonc1-c1nnc(SCC(=O)Nc2c(C)cccc2C)n1-c1ccccc1	.	.
Cc1ccc(C(=O)N2CCc3cc(CNC(=O)COc4ccccc4)ccc32)cc1	.	.
COc1ccccc1N1CCN(/N=C/c2c(C)nn(-c3ccccc3)c2C)CC1	?	.
Cc1ccccc1NCC(=O)N/N=C/c1c(C)c(C(=O)c2ccc(Cl)cc2)n2ccccc12	7.9µM	.
SMILES	Cruzain noTriton	Cruzain inh Det
COc1cccc(-n2c(SCC(=O)Nc3c(C)cc(C)cc3C)nc3c([nH]c4ccccc43)c2=O)c1	.	.
Cc1ccccc1CNC(=O)CN1CCSc2ccccc21	.	.
Cc1nn2c(N)c(C#N)cnc2c1-c1ccccc1	.	.
CCCCc1ccc(NC(=O)OC)cc1	.	.
NCCCN1CCOCC1	.	.
Cc1c(NS(=O)(=O)c2ccc3c(c2)OCCO3)cccc1-c1nc2cccnc2s1	15.8µM	.
O=C(c1ccc2c(c1)N(Cc1ccccc1)C(=O)c1ccccc1S2(=O)=O)N1CCN(c2ccccc2)CC1	.	.
O=C(Oc1ccc2c(=O)c(Oc3ccc4ccccc4c3)coc2c1)c1cncc(Br)c1	3.2µM	.
CCOc1cccc2sc(NC(=O)c3ccc(S(=O)(=O)N4CCCc5ccccc54)cc3)nc12	2µM	.
Nc1nc2c(c(=O)[nH]1)CN(CCCN1CCOCC1)CN2	.	.
O=C1NC(=O)C2(COC(c3ccccc3Cl)OC2)S1 (stereo not drawn)	.	.
c1ccc(-c2nc(NCC3CCCO3)c3ccccc3n2)nc1 (stereo not drawn)	.	.
COc1cccc(Cn2c(CNC(=O)c3cc([N+](=O)[O-])ccc3Cl)nc3cccnc32)c1	.	.
C[C@@H]1CCCN(CP(=O)(c2ccccc2)c2ccccc2)C1	.	.
COc1ccc(CCNC(=O)CSc2n[nH]c(-c3ccccc3Cl)n2)cc1OC	.	.
CCCOc1ccc(-c2nn(-c3ccccc3)cc2/C=C2\SC(=S)N(C3CCS(=O)(=O)C3)C2=O)cc1 (stereo not drawn)	4µM	.
O=C1N=C(c2ccccc2)S/C1=C\c1cccs1	20µM	.
COc1ccc(C2C(=O)N(C3CCC(C)CC3)CC(=O)N2C2CCCC2)cc1OC (stereo not drawn)	.	.
COc1ccc2nc(N(Cc3cccnc3)C(=O)c3ccco3)sc2c1	.	.
O=c1c2ccccc2nc2n1CCC2	13µM	?
CCOC(=O)C1CCN(C(=O)CSc2n[nH]c(-c3ccc(F)cc3)n2)CC1	.	.
CC1CCc2c(sc(NC(=O)C3c4ccccc4Oc4ccccc43)c2C#N)C1 (stereo not drawn)	.	.
COc1ccccc1-c1nnc(NC(C)=O)s1	.	.
O=c1c(O)c(-c2ccc(O)c(O)c2)oc2cc(O)cc(O)c12	20µM!	?
C[Si](C)(C)Cl	.	.
SMILES	Cruzain noTriton	Cruzain inh Det
COc1ccc(/C(C)=N/OC/C(O)=C(\C#N)c2nc3ccccc3[nH]2)cc1	5µM	.
CCN(CC)S(=O)(=O)c1ccc(N2CCCCC2)c(NC(=O)/C(C#N)=C/c2ccc(OC)cc2)c1	10µM	.
Cc1cccc(C)c1OCC(=O)N/N=C/c1ccncc1	.	.
Cc1ccc(-n2nnnc2SCC(=O)Nc2nc(-c3ccc(F)cc3)cs2)cc1C	?	.
COc1ccc(C(=O)Nc2cccc(-c3cc4ccccc4oc3=O)c2)cc1[N+](=O)[O-]	10µM	.
COc1cc(C2Nc3ccc4ncccc4c3C3=C2C(=O)CCC3)ccc1O (stereo not drawn)	.	.
O=S(=O)(Nc1ccc2oc3c(c2c1)CCCC3)c1cc(Cl)ccc1Cl	32µM	.
CSc1nc(N)c2ncn([C@@H]3O[C@H](COP(=O)(O)OP(=O)(O)OP(=O)(O)O)[C@H](O)[C@H]3O)c2n1	.	.
O=C(N/N=C/c1cccnc1)/C(=C\c1cccs1)NC(=O)c1ccccc1	.	.
COc1ccccc1-c1cc(C(=O)Nc2ccc(F)cc2F)no1	13µM	.
O=C(Nc1nc2ccccc2n1CCN1CCCCC1)C1CCCCC1	.	.
COc1ccc(C2CC(=O)N3CN(C4CCCCC4)CSC3=C2C#N)cc1 (stereo not drawn)	.	20µM
Cc1cc(C)cc(-n2nnnc2SCC(=O)Nc2nc(-c3ccc(F)cc3)cs2)c1	25µM	.
CCN(CC)C(=O)c1c(NC(=O)c2ccccc2F)sc2c1CCC(C(C)(C)C)C2 (stereo not drawn)	.	.
COc1ccc(C)cc1NC(=O)COC(=O)c1ccc(OCc2ccc(Cl)cc2Cl)c(OC)c1	25µM	.
CN1CCN(CN2C(=O)C3C4C=CC(C3C2=O)C2C3C(=O)N(CN5CCN(C)CC5)C(=O)C3C42)CC1 (stereo not drawn)	.	.
CCOC(=O)c1sc(-c2ccccc2)cc1N	.	.

From PubChem BioAssay
